Drawing on ChEMBL document CHEMBL2218924, “A broad activity screen in support of a chemogenomic map for kinase signalling research and drug discovery” (Biochem J, 2013), this text covers residual activity for 4 compounds.

Assay [1] has as its target T1, Muscle, skeletal receptor tyrosine-protein kinase (Homo sapiens) (UniProt O15146).
T1 sequence (whole entry): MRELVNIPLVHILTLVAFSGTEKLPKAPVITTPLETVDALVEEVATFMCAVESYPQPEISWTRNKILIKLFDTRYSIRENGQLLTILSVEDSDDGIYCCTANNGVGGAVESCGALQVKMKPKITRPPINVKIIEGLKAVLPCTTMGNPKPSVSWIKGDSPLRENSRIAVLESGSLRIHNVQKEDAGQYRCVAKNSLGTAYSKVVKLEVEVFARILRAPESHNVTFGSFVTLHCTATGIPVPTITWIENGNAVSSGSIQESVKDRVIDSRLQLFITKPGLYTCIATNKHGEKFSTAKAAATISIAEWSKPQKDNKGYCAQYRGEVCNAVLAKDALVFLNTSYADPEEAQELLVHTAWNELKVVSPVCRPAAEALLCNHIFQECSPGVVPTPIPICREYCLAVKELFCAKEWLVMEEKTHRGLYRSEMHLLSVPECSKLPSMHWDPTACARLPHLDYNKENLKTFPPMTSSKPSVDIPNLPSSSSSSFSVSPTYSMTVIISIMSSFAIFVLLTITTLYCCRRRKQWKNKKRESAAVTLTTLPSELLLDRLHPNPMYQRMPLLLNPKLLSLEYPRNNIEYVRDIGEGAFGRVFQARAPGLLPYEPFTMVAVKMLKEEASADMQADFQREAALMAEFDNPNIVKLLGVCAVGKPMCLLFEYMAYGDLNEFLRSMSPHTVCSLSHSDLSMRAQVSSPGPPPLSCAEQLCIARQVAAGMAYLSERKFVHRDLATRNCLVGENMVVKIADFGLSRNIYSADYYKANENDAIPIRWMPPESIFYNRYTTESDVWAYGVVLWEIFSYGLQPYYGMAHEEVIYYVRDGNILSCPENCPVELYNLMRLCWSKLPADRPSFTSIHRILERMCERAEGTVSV
Conditions: at 1 µM.

In assay [2] the target is T1, Muscle, skeletal receptor tyrosine-protein kinase (Homo sapiens). Conditions: at 10 µM.
Assay [3] concerns the target T2, Serine/threonine-protein kinase Nek11 (Homo sapiens) (UniProt Q8NG66).
T2 sequence (whole entry): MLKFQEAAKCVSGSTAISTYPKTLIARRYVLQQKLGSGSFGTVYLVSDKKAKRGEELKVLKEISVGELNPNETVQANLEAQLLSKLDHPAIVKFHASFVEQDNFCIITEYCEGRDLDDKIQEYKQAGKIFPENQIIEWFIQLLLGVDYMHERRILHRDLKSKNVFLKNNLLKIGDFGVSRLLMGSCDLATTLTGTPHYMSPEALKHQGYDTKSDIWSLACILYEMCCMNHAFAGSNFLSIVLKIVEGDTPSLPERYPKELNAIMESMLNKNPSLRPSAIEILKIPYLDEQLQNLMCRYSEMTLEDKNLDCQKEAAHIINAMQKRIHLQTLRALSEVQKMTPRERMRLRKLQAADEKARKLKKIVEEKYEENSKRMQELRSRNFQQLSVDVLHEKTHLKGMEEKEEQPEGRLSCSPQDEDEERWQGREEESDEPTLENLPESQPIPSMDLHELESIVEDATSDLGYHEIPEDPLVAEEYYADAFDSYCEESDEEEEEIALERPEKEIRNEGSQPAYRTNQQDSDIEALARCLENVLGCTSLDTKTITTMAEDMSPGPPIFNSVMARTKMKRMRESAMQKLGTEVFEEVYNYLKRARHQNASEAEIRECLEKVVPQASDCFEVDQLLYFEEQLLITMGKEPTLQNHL
Conditions: at 1 µM.

In assay [4] the target is T2, Serine/threonine-protein kinase Nek11 (Homo sapiens). Conditions: at 10 µM.
Assay [5] has as its target T3, Serine/threonine-protein kinase Nek2 (Homo sapiens) (UniProt P51955).
T3 sequence (whole entry): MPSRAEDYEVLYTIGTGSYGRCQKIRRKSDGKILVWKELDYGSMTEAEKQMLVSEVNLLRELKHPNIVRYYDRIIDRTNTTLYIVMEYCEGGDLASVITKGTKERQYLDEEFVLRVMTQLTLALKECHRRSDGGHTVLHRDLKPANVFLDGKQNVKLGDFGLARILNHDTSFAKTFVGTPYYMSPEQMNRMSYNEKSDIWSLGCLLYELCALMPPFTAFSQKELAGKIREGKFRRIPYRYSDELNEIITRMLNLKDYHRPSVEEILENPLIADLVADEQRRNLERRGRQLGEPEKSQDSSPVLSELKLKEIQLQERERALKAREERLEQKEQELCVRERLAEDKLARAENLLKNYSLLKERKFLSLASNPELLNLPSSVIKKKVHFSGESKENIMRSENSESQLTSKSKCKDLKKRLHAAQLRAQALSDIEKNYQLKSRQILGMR
Conditions: at 1 µM.

Assay [6] deals with T3, Serine/threonine-protein kinase Nek2 (Homo sapiens). Conditions: at 10 µM.
Assay [7] concerns the target T4, Serine/threonine-protein kinase Nek3 (Homo sapiens) (UniProt P51956).
T4 sequence (whole entry): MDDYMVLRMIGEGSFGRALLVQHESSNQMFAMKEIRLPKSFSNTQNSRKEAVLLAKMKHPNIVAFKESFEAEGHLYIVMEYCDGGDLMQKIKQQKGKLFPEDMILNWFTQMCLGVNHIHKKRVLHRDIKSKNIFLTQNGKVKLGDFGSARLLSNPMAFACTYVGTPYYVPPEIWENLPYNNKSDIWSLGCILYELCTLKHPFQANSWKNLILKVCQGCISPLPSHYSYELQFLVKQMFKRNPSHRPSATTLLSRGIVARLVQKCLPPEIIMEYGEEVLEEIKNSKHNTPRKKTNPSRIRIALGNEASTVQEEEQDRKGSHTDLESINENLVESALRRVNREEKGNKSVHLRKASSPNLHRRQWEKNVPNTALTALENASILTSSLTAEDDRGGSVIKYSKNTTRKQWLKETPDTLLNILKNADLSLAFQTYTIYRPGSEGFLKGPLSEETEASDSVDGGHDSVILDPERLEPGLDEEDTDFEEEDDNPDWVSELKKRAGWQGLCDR
Conditions: at 1 µM.

Assay [8] concerns the target T4, Serine/threonine-protein kinase Nek3 (Homo sapiens). Conditions: at 10 µM.
The target of assay [9] is Serine/threonine-protein kinase tousled-like 2 (Homo sapiens) (UniProt Q86UE8). Conditions: at 1 µM.
Serine/threonine-protein kinase tousled-like 2 (Homo sapiens), sequence (Q86UE8 whole entry, looked up): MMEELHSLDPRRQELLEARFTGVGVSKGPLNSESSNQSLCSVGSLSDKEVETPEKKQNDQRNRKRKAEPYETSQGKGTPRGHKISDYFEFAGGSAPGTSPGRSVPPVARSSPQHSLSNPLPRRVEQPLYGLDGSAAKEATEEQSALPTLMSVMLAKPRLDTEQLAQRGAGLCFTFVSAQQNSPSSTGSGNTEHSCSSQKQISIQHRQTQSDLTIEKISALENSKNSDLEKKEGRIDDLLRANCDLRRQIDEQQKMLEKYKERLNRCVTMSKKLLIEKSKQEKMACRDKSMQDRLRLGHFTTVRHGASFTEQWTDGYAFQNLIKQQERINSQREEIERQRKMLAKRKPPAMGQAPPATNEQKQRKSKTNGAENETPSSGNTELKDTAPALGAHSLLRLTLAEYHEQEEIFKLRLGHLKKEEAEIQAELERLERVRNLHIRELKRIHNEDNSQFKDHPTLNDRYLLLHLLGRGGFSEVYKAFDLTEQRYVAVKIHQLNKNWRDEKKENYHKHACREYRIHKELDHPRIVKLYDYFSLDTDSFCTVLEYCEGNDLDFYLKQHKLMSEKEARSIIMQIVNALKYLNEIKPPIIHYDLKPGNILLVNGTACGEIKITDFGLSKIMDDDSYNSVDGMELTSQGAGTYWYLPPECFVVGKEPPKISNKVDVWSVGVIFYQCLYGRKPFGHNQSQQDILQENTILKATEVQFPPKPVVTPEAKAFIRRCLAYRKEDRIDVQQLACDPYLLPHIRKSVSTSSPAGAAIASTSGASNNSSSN
For assay [10] the target is unchanged. Conditions: at 10 µM.
The target in assay [11] is T5, Testis-specific serine/threonine-protein kinase 1 (Homo sapiens) (UniProt Q9BXA7).
T5 sequence (whole entry): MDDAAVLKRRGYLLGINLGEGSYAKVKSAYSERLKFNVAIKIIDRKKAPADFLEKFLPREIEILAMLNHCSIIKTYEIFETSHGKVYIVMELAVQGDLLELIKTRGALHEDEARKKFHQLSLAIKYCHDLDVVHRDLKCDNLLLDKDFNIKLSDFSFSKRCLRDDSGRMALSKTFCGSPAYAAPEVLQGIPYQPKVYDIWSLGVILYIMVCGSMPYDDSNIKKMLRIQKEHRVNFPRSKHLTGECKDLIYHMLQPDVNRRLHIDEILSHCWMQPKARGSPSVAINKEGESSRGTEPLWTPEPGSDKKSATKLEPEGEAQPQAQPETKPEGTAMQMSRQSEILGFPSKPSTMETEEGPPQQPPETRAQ
Conditions: at 1 µM.

Assay [12] deals with T5, Testis-specific serine/threonine-protein kinase 1 (Homo sapiens). Conditions: at 10 µM.
In assay [13] the target is T6, Testis-specific serine/threonine-protein kinase 2 (Homo sapiens) (UniProt Q96PF2).
T6 sequence (whole entry): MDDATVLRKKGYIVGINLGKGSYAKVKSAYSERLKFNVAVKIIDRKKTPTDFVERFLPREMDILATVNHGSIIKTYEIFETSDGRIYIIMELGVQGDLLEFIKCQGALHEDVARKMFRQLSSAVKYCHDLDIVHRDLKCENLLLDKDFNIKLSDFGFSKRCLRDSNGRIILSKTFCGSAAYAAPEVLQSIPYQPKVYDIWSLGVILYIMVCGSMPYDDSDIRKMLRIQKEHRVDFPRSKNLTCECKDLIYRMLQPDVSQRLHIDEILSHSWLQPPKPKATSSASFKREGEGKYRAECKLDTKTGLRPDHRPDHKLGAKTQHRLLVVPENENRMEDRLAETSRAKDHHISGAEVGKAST
Conditions: at 10 µM.

Assay [14] deals with T7, Tyrosine-protein kinase Tec (Homo sapiens) (UniProt P42680).
T7 sequence (whole entry): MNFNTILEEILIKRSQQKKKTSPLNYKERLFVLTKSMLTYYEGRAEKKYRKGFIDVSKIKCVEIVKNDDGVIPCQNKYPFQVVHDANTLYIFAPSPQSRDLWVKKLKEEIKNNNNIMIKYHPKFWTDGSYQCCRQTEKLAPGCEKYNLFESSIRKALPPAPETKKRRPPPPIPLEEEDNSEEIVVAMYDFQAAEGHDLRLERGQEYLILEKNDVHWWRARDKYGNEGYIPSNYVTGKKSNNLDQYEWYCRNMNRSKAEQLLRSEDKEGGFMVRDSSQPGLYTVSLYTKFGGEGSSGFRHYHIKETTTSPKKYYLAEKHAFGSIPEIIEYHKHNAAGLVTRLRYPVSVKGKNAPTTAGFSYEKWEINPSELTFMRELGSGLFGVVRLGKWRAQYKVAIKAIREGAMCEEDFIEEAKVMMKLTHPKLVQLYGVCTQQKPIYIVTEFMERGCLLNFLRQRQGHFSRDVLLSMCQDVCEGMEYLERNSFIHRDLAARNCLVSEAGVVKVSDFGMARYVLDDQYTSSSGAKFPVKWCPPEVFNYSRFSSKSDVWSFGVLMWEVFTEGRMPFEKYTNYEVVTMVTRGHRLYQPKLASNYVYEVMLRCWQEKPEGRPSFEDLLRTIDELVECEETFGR
Conditions: at 1 µM.

Assay [15] addresses T7, Tyrosine-protein kinase Tec (Homo sapiens). Conditions: at 10 µM.
Assay [16] has as its target Angiopoietin-1 receptor (Homo sapiens) (UniProt Q02763). Conditions: at 1 µM.
Assay [17] shares this target. Conditions: at 10 µM.
The target in assay [18] is High affinity nerve growth factor receptor (Homo sapiens) (UniProt P04629). Conditions: at 1 µM.
High affinity nerve growth factor receptor (Homo sapiens), sequence (P04629 33-796 limits assumed): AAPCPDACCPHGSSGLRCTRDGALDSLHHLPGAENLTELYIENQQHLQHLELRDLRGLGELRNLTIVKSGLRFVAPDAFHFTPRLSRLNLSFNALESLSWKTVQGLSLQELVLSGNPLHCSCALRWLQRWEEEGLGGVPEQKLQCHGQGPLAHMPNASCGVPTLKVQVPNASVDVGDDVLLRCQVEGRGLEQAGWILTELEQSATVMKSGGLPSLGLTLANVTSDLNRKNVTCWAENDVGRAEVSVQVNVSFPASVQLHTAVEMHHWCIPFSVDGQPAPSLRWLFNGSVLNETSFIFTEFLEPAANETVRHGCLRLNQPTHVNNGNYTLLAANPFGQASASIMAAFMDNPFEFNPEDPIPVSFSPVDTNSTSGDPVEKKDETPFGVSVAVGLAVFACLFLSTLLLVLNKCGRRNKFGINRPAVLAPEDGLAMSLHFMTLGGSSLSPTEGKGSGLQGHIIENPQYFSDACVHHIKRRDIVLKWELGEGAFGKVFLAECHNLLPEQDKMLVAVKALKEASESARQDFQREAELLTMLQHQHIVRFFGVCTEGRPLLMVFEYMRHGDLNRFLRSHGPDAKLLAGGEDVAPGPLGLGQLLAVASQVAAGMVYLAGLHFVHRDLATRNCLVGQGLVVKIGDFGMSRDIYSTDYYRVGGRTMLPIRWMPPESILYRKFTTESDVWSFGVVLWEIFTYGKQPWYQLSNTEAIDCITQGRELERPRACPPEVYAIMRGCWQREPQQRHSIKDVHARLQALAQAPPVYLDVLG
Assay [19] shares this target. Conditions: at 10 µM.
Assay [20] addresses BDNF/NT-3 growth factors receptor (Homo sapiens) (UniProt Q16620). Conditions: at 1 µM.

BDNF/NT-3 growth factors receptor (Homo sapiens), sequence (Q16620 32-822 limits assumed): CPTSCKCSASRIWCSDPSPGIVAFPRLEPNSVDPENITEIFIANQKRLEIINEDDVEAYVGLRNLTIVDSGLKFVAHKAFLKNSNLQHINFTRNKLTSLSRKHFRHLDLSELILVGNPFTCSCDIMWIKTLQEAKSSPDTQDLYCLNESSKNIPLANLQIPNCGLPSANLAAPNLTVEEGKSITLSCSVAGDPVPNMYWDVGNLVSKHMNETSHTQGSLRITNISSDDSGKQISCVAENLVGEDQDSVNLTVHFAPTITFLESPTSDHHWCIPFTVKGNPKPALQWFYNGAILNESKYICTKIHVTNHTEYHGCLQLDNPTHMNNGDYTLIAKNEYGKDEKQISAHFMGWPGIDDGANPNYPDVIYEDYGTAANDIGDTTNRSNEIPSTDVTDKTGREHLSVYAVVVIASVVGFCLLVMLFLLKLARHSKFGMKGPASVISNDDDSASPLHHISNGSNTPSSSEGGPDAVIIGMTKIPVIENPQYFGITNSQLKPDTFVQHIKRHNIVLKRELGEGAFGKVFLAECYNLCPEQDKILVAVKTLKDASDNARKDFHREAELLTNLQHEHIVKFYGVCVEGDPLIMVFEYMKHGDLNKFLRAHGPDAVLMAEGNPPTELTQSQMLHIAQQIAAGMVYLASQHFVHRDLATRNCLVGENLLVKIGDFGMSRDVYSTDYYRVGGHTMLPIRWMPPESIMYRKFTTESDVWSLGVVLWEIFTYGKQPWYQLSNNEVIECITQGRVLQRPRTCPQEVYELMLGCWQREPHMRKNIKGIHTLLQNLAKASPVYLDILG
Angiopoietin-1 receptor (Homo sapiens), sequence (Q02763 whole entry): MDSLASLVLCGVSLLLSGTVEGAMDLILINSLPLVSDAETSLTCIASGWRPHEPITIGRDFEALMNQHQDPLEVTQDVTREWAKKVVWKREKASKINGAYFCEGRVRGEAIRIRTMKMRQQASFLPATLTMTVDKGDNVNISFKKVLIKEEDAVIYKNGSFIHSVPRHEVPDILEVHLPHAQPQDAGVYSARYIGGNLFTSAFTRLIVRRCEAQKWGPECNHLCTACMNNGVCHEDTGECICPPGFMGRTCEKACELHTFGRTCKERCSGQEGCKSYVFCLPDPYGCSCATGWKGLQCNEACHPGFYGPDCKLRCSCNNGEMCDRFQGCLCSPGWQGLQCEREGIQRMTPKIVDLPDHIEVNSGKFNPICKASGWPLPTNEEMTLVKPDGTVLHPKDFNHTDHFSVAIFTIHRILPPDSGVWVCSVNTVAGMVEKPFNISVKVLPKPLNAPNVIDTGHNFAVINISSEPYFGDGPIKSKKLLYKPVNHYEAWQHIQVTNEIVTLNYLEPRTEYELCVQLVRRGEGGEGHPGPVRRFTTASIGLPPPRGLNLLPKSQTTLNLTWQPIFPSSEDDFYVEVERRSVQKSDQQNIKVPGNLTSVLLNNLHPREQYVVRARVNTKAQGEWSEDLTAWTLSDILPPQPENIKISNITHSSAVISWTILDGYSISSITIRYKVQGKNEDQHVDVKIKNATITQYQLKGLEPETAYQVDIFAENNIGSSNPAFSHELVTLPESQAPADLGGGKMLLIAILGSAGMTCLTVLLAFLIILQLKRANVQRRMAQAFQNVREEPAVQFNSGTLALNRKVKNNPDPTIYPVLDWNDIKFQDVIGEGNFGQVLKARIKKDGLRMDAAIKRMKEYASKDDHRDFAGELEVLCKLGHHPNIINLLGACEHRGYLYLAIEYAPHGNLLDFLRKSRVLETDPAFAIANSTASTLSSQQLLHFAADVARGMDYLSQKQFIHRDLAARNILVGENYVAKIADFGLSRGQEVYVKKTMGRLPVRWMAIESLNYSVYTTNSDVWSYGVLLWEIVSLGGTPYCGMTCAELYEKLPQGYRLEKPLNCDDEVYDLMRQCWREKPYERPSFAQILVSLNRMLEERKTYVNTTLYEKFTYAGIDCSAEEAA

Regarding `CCC(=O)Nc1ccc2ncnc(Nc3cccc(Br)c3)c2c1`, the residual activity is 96% in assay [1]; 84% in assay [2]; 84% in [3]; 92% in assay [4]; 73% in assay [5]; 99% in assay [6]. For the same compound, the residual activity stood at 109% in assay [7]; 98% in assay [8]; 103% in [9]; 92% in assay [10]; 93% in assay [11]; 90% in [12]. In addition, the residual activity came to 102% in assay [13]; 86% in [14]; 90% in [15]; 81% in assay [16]; 70% in assay [17]; 97% in assay [18]. The residual activity was 96% in assay [19] and 77% in assay [20].
As to `O=C(O)c1ccc2c3c1cccc3c(=O)n1c3ccccc3nc21`, the residual activity in assay [1] is 105%; in assay [2], 94%; in [3], 80%; in assay [4] it was 93%; in assay [5], 123%; in assay [6] it was 102%. Besides, the residual activity in assay [7] worked out at 93%; in assay [8] it was 97%; in assay [9] it was 104%; in assay [10] it was 97%; in assay [11], 106%; in assay [12], 79%. Further, the residual activity in assay [13] is 108%; in assay [14], 99%; in [15], 82%; in [16], 106%; in assay [17] it was 99%; in assay [18] it was 78%. Moreover, the residual activity in assay [19] worked out at 19%; in assay [20], 86%.
Take `Nc1cccc(-c2cc3c(Oc4cccc(O)c4)ncnc3[nH]2)c1`: the residual activity was 73% in [1]; 17% in [2]; 54% in [3]; 25% in assay [4]; 97% in assay [5]; 71% in [6]. The residual activity in [7] is 42%; in assay [8], 23%; in assay [9] it was 90%; in assay [10] it was 87%; in [11] it was 101%; in assay [12] it was 71%. The residual activity in assay [13] is 78%; in assay [14], 17%; in assay [15], 0%; in assay [16], 18%; in assay [17] it was 1%; in [18], 61%. For the same compound, the residual activity in [19] was 6%; in [20], 74%.
Consider `Ic1cccc(CSc2nnc(-c3ccncc3)o2)c1`, for which the residual activity in [1] came out at 74%; in assay [2], 59%; in [3], 103%; in assay [4] it was 102%; in assay [5] it was 88%; in assay [6], 89%. Besides, the residual activity in [7] stood at 84%; in assay [8] it was 84%; in assay [9], 83%; in assay [10], 83%; in assay [11] it was 78%; in [12], 86%. Besides, the residual activity in assay [13] was determined as 82%; in assay [14] it was 90%; in assay [15], 64%; in [16], 104%; in assay [17] it was 84%; in assay [18], 87%. The figures for the residual activity in assay [19] and in assay [20] were 64% and 32%, respectively.
